Screening results as filed in PubChem.
Methyltransferases: Primary Screen for Target Class Profiling of Small Molecule Inhibitors of Methyltransferases; hit rate 3.9% among 25,000; calls only at 40 µM; purified enzyme, MTase-Glo SAH luminescence; active compounds read low; call rule not given here
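Each enzyme was reacted with SAM and its substrate, with compounds tested once at 40 uM; SAH formed was read by MTase-Glo luminescence.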
Large screens that a line does not name were inactive; ! = repeats disagree. Many of the other results were omitted from the sample, so hits are more common in it than they were.

Cc1ccc(C(=O)Cn2nc3n(CCC(C)C)c(=O)c4ccc(C(=O)NC(C)C)cc4n3c2=O)c(C)c1	none
O=C(CCn1ccc2cc(S(=O)(=O)N3CCCCC3)ccc21)NCCc1ccc(Cl)cc1	none
N#Cc1c(C2CCNCC2)cc(-c2c(O)cccc2OCC2CC2)nc1N	Methyltransferases active
COC(=O)c1ncn2c1C(=O)N(c1ccc(C)cc1C)C(C)(C(=O)NC1CCCC1)C2 (stereo not given)	none
CCc1cccc(CC)c1NC(=O)c1nn(C)c2c1CCc1cnc(Nc3ccc(C(=O)NC4CCN(C)CC4)cc3OC(F)(F)F)nc1-2	none
O=C(/C=C/c1ccc(O)c(O)c1)O[C@@H]1[C@@H](O)[C@H](OC2CCCCC2O)O[C@H](CO)[C@H]1O (stereo not given in full)	none
Cc1ccc(C)c(NS(=O)(=O)c2cc3c(cc2C)n(C)c(=O)n3C)c1	none
CCOC(=O)c1cc2n(n1)CC(C)(C(=O)NC1CCCCCC1)N(Cc1ccc(OCC)cc1)C2=O (stereo not given)	none
COc1ccc(N2CCN(S(=O)(=O)c3ccc4c(c3)n(C)c(=O)n4C)CC2)cc1	none
COc1cc(C(=O)OC[C@H]2O[C@@H](Oc3ccccc3/C=C/C(=O)O)[C@H](O)[C@@H](O)[C@@H]2O)cc(OC)c1OC	Methyltransferases active
COc1cc(/C=C/C(=O)O[C@H]2[C@H](O)[C@@H](CO)O[C@@]2(CO)O[C@H]2O[C@H](COC(=O)c3ccc(O)cc3)[C@@H](O)[C@H](O)[C@H]2O)cc(OC)c1OC	none
CCOCCCNC(=O)N1Cc2c(sc3c2CCCC3)-n2cccc2C1c1ccccc1 (stereo not given)	none
Cc1ccc2c(c1)c(-n1cccc1)c1n2CC(C)(C(=O)NC2CCCC2)N(Cc2cccs2)C1=O (stereo not given)	none
Nc1ccc(-c2ccc3ncc4ccc(=O)n(-c5cccc(C(F)(F)F)c5)c4c3c2)cn1	Methyltransferases active
CCc1cc2c(cc3n2CC(C)(C(=O)NC2CCCCCC2)N(c2ccc(C)c(C)c2)C3=O)s1 (stereo not given)	none
COc1cc(C(=O)NC(=S)Nc2cccc(NC(=O)c3ccccc3)c2)cc(OC)c1OC	none
CCOC(=O)c1cc2n(n1)CC(C)(C(=O)NCc1ccccc1OC)N(Cc1ccc(SC)cc1)C2=O (stereo not given)	none
CC1(C)C[C@H](NCC2CCCCC2)[C@@]2(CCC(=O)N3CCCC3)CC[C@](C)(O)C[C@@H]12	none
CCc1ccc(CNC(=O)c2cc3n(n2)CC(C)(C(=O)NC2CCCC2)N(CC)C3=O)cc1 (stereo not given)	none
CNC1CCC(N(Cc2cccc(-c3ccncc3)c2)C(=O)c2sc3ccccc3c2Cl)CC1 (stereo not given)	Methyltransferases active
CSc1ccc2c(c1)C(N1CCN(C)CC1)Cc1ccccc1S2 (stereo not given)	Methyltransferases active
Cc1nc(Nc2n[nH]c3c2CN(C(=O)N[C@H](CN(C)C)c2ccccc2)C3(C)C)c2sccc2n1	Methyltransferases active
O=C(CCc1nnc2n(Cc3ccccc3)c(=O)c3ccccc3n12)NCCc1ccc(Cl)cc1	none
CC(C)NC(=O)CSc1nnc2n(CCc3ccccc3)c(=O)c3ccccc3n12	none
Cc1cc(=O)oc2c(C=O)c(O)ccc12	Methyltransferases active
CCCCC(=O)N(c1ccc(OC)cc1)S(=O)(=O)c1ccc2c(c1)n(C)c(=O)n2C	none
Cc1ccc(-c2cc3c(ccn3C)c(C(=O)NCc3cccnc3)n2)cn1	none
CCOc1ccc(-c2cc3n(n2)CC(C)(C(=O)NC2CCCCC2)N(CCCOC)C3=O)cc1 (stereo not given)	none
COc1ccc(Cl)cc1NC(=O)CSc1nnc2n(CC(C)C)c(=O)c3ccccc3n12	none
CC(=O)O[C@@H]1[C@@H](OC(C)=O)[C@H](C)O[C@@H](O[C@H]2[C@@H]3C=CO[C@@H](O[C@@H]4O[C@H](CO)[C@@H](O)[C@H](O)[C@H]4O)[C@@H]3[C@@]3(CO)O[C@@H]23)[C@@H]1OC(=O)/C=C/c1ccccc1	none
CC(C)Cn1c(=O)c2ccc(C(=O)NC3CCCCC3)cc2n2c(SCC(N)=O)nnc12	none
CC(C)Cn1c(=O)c2ccccc2n2c(=O)n(CC(=O)Nc3ccccc3F)nc12	none
C=CC(C)(CC/C=C(\C)CC/C=C(\C)CC(O)/C=C(\C)C(=O)O)O[C@@H]1O[C@H](CO)[C@@H](O)[C@H](O)[C@H]1O[C@@H]1O[C@H](CO)[C@@H](O)[C@H](O)[C@H]1O (stereo not given in full)	none
COCCN1C(=O)c2c(NC(C)=O)c3cc(F)ccc3n2CC1(C)C(=O)NC1CCCCC1 (stereo not given)	none
COc1cccc(CNC(=O)CSc2nnc3n(CC(C)C)c(=O)c4ccccc4n23)c1	none
CC1CCC(NC(=O)C2(C)Cn3c(nc4ccccc43)C(=O)N2Cc2ccc(OC(C)C)cc2)CC1 (stereo not given)	none
Cc1cccc(Cn2nc3n(CC(C)C)c(=O)c4ccc(C(=O)NCC(C)C)cc4n3c2=O)c1	none
CCN(CC)CCN(Cc1ccc(-c2ccc(C(F)(F)F)cc2)cc1)C(=O)Cn1c(SCc2ccc(F)cc2)nc(=O)c2c1CCC2	Methyltransferases active
CC(=O)Nc1c2n(c3ccc(F)cc13)CC(C)(C(=O)NC1CCCCC1)N(Cc1cccnc1)C2=O (stereo not given)	none
O=C1c2cc3sccc3n2CC(C(=O)NC2CCCCCCC2)(c2ccccc2)N1Cc1ccccc1 (stereo not given)	none
